The record followed here is PubChem BioAssay.

Assay [1] can be described thus: anti-His antibody binders, primary screen, artefact control for SMM control protein annotation, biochemical, small-molecule microarray, 635 nm fluorescence (AID 1128).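 Also: score merges feature fluorescence with signal-to-noise for each printed compound spot.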 The note with it: anti-His Alexa647 antibody binding, higher = more signal.
Assay [2] relates to Human papillomavirus type 1a E7 protein (residues 1-88). Description: HPV1a E7 small-molecule binders, primary screen, biochemical, small-molecule microarray, residues 1-88, 635 nm (AID 1129). The note with it: small-molecule microarray binding, fluorescence 635 nm; higher = more signal.
Assay [3] addresses Focal adhesion kinase 1 (Homo sapiens) (UniProt Q05397). In words: small-molecule microarray binders of FAK, primary screen, biochemical, 635/667 nm fluorescence, BSA, DTT (AID 1130).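 Also: composite of spot emission at 667 nm and signal to noise over triplicate slides.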 The note with it: PTK2 binding, 635 nm fluorescence, higher = more signal.
Assay [4] deals with Fibrinogen (Alexa647-labelled). In words: fibrinogen binders on compound microarrays, profiling panel, artefact control for SMM control-protein annotation, biochemical, small-molecule microarray, 635/667 nm fluorescence (AID 1131).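 Also: z-score merges 667 nm fluorescence with per-spot signal-to-noise over triplicate slides.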 The note with it: fibrinogen-A647 binding fluorescence, higher = more signal.
Assay [5] concerns the target Follistatin (Homo sapiens) (UniProt P19883). Description: follistatin binders on small-molecule microarrays, primary screen, biochemical, small-molecule microarray, 635/667 nm fluorescence (AID 1132). The note with it: FST binding, 635 nm fluorescence, higher = more signal.
Assay [6] deals with Fibroblast growth factor 2 (Homo sapiens) (UniProt P09038). In words: FGF2 binders on small-molecule microarrays, primary screen, biochemical, small-molecule microarray, 635/667 nm fluorescence (AID 1133). The note with it: small-molecule microarray binding, FGF2, fluorescence 635/667; higher = more signal.
Chain of Fibroblast growth factor 2 (Homo sapiens) (P09038 whole entry, looked up): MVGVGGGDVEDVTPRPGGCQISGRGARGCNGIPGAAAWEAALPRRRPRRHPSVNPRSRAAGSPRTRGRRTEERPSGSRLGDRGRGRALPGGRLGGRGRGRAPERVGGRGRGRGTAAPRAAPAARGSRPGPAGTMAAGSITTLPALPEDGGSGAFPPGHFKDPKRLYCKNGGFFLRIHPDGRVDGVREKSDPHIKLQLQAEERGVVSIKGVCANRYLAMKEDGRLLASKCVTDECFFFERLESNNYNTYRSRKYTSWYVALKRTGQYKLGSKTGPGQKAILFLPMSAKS
Assay [7] in a line: mitochondrial membrane potential change in A549 cells, profiling panel, cell-based, JC-1 fluorescence, basal, 24 h, 100 nL (AID 1138).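 Also: A549 lung adenocarcinoma cells under basal conditions with no added stimulus; test concentration not given here.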 The note with it: higher = more signal.
A further assay concerns Lefty1. Description: Lefty1 binders on small-molecule microarrays, primary screen, biochemical, small-molecule microarray, 635/667 nm fluorescence (AID 1139). The note with it: small-molecule microarray binding, fluorescence 635/667; higher = more signal.
In assay [8] the test system is wheat germ agglutinin (Triticum aestivum), Alexa647-labelled. Description: wheat germ agglutinin binders on compound microarrays, profiling panel, artefact control for SMM control-protein annotation, biochemical, small-molecule microarray, 635/667 nm fluorescence (AID 1140).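 Also: score merges 667 nm feature emission with signal to noise over triplicate slides.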 The note with it: WGA-A647 binding, 635 nm fluorescence, higher = more signal.
The target of assay [9] is Luciferin 4-monooxygenase (Photinus pyralis) (UniProt P08659). In words: firefly luciferase enzyme inhibitors, primary screen, biochemical, luminescence, purified enzyme, 2006 set (AID 1141).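 Also: cell-free assay with purified firefly luciferase at 100 ng per well in PBS; test concentration not given here.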 The note with it: SteadyGlo luminescence, 30 min, higher = more signal, called active from +8 up or from −8 down.
Chain of Luciferin 4-monooxygenase (Photinus pyralis) (P08659 whole entry, looked up): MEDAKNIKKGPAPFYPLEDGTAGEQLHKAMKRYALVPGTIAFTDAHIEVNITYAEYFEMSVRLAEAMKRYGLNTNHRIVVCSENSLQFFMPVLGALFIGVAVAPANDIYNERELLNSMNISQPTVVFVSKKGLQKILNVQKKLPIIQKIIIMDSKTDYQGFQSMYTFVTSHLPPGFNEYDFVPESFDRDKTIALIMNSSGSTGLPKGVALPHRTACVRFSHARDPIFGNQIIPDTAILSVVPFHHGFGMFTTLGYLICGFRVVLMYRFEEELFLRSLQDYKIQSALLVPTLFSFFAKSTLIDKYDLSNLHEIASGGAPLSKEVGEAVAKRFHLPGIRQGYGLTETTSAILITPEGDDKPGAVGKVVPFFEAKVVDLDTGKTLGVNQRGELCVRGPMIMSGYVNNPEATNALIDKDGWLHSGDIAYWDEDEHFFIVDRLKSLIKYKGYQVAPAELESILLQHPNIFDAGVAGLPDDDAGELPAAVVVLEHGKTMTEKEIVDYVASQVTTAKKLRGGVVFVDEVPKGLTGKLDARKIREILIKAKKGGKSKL
In assay [10] the test system is Wnt5a (protein binding on small-molecule microarray). Description: Wnt5a binders on small-molecule microarray, primary screen, biophysical, 635/667 nm fluorescence (AID 1142).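 Also: fluorescence read at 667 nm with signal to noise per printed feature.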 The note with it: 635 nm fluorescence, higher = more signal.
Assay [11] is described as follows: cell viability in Huh7 cells, primary screen, cytotoxicity control for HCV replication inhibitor project, CellTiter-Glo luminescence, basal, 48 h (AID 1143).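 Also: Huh7 hepatoma cells carrying a hepatitis C replication reporter with no stimulus; test concentration not given here.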 The note with it: Huh7 HCV replicon, higher = more signal, called active from +8 up or from −8 down. On the technique in general: Cellular ATP, detected with luciferase, serves as a proxy for viable cell number.

The nature of assay [12]: P. aeruginosa biofilm formation inhibitors, primary screen, PAO1 strain, BacTiter-Glo luminescence, LB-PBS (AID 1144). The note with it: 12 h, higher = more signal.
Assay [13] can be described thus: CREB reporter modulators without forskolin, primary screen, cell-based, PC12, CRE-LacZ reporter, unstimulated (AID 1145). The note with it: no forskolin, luminescence, 4.5 h, higher = more signal, called active from +8 up or from −8 down.
Assay [14] can be described thus: CREB reporter modulators under forskolin, primary screen, cell-based, PC12, CRE-LacZ reporter, forskolin-stimulated (AID 1146).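 Also: PC12 cells with 6xCRE LacZ reporter stimulated by forskolin 10 µM; beta-galactosidase reporter signal reflecting CREB driven transcription.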 The note with it: luminescence, 4.5 h, higher = more signal, called active from +8 up or from −8 down.
Assay [15] deals with Streptavidin (Streptomyces avidinii) (UniProt P22629). In words: streptavidin binders on small-molecule microarray, primary screen, artefact control for SMM compound annotation, biophysical, 635/667 nm fluorescence (AID 1147).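 Also: signal reflects streptavidin binding to arrayed compounds as a control protein.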 The note with it: streptavidin binding, higher = more signal.
Chain of Streptavidin (Streptomyces avidinii) (P22629 whole entry, looked up): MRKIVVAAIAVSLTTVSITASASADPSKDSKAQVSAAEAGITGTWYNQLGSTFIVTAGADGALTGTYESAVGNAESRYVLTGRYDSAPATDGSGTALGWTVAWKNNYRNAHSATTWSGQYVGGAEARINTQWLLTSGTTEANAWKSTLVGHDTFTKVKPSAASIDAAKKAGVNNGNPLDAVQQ
Assay [16] can be described thus: small-molecule binders of probe aInhba, primary screen, biochemical, small-molecule microarray, 635/667 nm fluorescence (AID 1148).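 Also: score merges 667nm spot fluorescence with signal-to-noise for antibody binding to printed compounds.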 The note with it: higher = more signal.
The target in assay [17] is Torsin-1A (Homo sapiens) (UniProt O14656). Description: torsin A binders from cell lysate, primary screen, small-molecule microarray, wild-type, 635/667 nm (AID 1149). The note with it: COS7 hTOR1A-WT lysate, 635 nm fluorescence, higher = more signal.
Chain of Torsin-1A (Homo sapiens) (O14656 whole entry, looked up): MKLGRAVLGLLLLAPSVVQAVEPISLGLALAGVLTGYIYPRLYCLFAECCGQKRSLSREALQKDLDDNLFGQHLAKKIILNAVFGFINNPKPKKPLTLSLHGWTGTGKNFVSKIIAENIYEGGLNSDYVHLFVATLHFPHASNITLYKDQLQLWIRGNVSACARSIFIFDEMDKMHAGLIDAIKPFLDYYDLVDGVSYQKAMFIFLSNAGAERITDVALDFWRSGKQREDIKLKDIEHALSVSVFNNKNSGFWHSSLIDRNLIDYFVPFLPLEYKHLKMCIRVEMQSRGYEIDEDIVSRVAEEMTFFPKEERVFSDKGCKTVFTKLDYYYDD
For assay [18] the target is unchanged. In words: small-molecule binders of mutant TOR1A in lysate, primary screen, cell lysate, small-molecule microarray, COS7 lysate, 635/667 nm fluorescence (AID 1150).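 Also: score pools 667 nm emission and signal to noise measuring lysate protein binding.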 The note with it: COS7 hTOR1A mutant lysate, 635 nm fluorescence, higher = more signal.
Assay [19] relates to Sonic hedgehog protein (Shh). Description: small-molecule binders of Shh protein, primary screen, biochemical, small-molecule microarray, 635/667 nm fluorescence (AID 1151).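 Also: Shh protein binding to compounds spotted on small-molecule microarray slides; score combines spot fluorescence intensity with signal-to-noise across triplicate slides.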 The note with it: small-molecule microarray binding, 635 nm fluorescence; higher = more signal.

Structures are written as SMILES. Activity calls are given as the source filed them. Unless noted, no rule for the calls is given here.

Chain of Follistatin (Homo sapiens) (P19883 whole entry, looked up): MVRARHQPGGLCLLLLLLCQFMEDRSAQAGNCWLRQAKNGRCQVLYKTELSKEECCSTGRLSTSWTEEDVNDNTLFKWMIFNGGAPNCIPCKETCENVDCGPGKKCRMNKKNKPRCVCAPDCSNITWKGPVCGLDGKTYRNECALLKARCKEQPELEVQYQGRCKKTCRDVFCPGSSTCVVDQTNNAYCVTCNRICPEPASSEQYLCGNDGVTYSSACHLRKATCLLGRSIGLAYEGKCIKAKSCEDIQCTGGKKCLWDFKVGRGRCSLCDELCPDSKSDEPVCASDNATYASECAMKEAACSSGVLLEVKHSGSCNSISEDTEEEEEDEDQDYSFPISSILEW
Chain of Focal adhesion kinase 1 (Homo sapiens) (Q05397 whole entry, looked up): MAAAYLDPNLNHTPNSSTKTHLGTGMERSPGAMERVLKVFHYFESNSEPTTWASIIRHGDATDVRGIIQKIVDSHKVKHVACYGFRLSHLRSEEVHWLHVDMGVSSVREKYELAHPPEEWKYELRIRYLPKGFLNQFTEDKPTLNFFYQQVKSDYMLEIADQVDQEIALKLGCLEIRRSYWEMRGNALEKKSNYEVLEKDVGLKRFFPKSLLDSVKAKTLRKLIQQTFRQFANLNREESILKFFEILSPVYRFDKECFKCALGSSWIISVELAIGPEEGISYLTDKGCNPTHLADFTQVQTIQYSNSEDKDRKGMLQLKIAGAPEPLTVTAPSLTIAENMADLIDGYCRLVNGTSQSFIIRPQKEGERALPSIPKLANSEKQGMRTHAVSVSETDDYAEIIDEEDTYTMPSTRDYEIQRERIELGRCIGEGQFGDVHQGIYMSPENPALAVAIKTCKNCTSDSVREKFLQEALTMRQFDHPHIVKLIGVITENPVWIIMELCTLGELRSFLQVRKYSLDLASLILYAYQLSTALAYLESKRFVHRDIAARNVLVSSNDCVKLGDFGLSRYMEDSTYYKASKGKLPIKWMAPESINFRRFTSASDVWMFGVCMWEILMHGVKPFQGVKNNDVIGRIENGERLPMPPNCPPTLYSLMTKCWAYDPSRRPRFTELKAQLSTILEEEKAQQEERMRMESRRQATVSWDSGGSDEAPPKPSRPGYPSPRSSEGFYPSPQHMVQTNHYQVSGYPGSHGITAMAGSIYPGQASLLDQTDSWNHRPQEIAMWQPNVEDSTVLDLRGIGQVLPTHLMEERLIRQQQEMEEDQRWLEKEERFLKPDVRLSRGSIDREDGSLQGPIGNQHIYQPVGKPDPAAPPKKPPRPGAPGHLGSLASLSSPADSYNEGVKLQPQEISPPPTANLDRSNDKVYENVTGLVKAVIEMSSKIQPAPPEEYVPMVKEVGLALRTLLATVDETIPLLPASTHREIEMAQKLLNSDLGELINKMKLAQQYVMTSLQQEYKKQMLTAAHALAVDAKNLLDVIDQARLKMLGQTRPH

As for `C=C(COC)/C(=C/C[C@H](OC(=O)c1ccncc1)c1cccc(OCCO)c1)c1cnc2ccccc2c1`, the composite z-score is 2.08 in [1]; 1.22 in assay [2]; 0.521 in [3]; 0.893 in [4]; 1.36 in [5]; 0.694 in assay [6]. In addition, the composite z-score is 1.62 in the assay on Lefty1; 1.4 in assay [8]; 0.154 in assay [10]; 1.7 in [15]; 0.322 in assay [16]; 0.839 with Torsin-1A (Homo sapiens) [17]. The composite z-score in the assay with Torsin-1A (Homo sapiens) [18] was determined as 0.897; in [19], 2.02. Besides, the z-score was 0.365 in [7]; -0.631 (inactive) in assay [9]; 0.0839 (inactive) in assay [11]; 0.0918 (inactive) in [12]; 0.769 (inactive) in assay [13]; 0.506 (inactive) in assay [14].
Consider `C[C@]1(C(=O)NCC(F)(F)F)c2ccccc2C(=O)N(Cc2ccc(OC(F)(F)F)cc2)[C@H]1c1ccc(CO)cc1`, for which the composite z-score in assay [1] was found to be 0.781; in assay [2] it was 0.269; in assay [3], 0.273; in [4], 0.0709; in assay [5], 1.13; in assay [6], 0.358. The composite z-score in the assay with Lefty1 is 0.369; in assay [8], 0.314; in [10], -0.151; in assay [15], 0.0803; in [16], -0.128; with Torsin-1A (Homo sapiens) [17], -0.906. For the same molecule, the composite z-score in the assay with Torsin-1A (Homo sapiens) [18] came to 0.7; in assay [19] it was 0.31. For the same molecule, the z-score in assay [7] is -0.274; in [9], -0.219 (inactive); in assay [11], -2.8 (inactive); in [12], 0.382 (inactive); in [13] it was 0.324 (inactive); in assay [14], 1.3 (inactive).
In the case of `C=CCC(OC(C)=O)[C@@H]1[C@@H](N(Cc2ccc(-c3cccc(C(F)(F)F)c3)o2)C(=O)c2cccc3ccccc23)c2cc(OCCCO)ccc2N1C(=O)c1ccc2ccccc2n1` (stereo not given in full), the composite z-score in assay [1] is -0.188; in [2] it was -0.696; in assay [3], -0.323; in assay [4], -0.0203; in assay [5], 0.587; in assay [6] it was 0.0226. In addition, the composite z-score is 0.375 in the assay on Lefty1; -0.0681 in assay [8]; -0.0713 in assay [10]; -0.32 in assay [15]; -0.024 in assay [16]; 0.17 with Torsin-1A (Homo sapiens) [17]. The composite z-score with Torsin-1A (Homo sapiens) [18] is -0.662; in assay [19], 0.259. Moreover, the z-score in [7] was -0.431; in [9], 0.587 (inactive); in assay [11], -1.33 (inactive); in assay [12], -0.214 (inactive); in [13], -0.258 (inactive); in assay [14], 0.0155 (inactive).
Turning to `C#CCN([C@H](/C=C/C1CC1)[C@@H](O)Cc1ccccc1)[C@@H](Cc1ccccc1)C(=O)OC`, the composite z-score in assay [1] is 0.482; in assay [2] it was -0.517; in assay [3], -0.113; in assay [4], -0.408; in assay [5], 0.794; in assay [6] it was -0.182. In addition, the composite z-score was 0.683 with Lefty1; -0.34 in [8]; -0.48 in assay [10]; 0.483 in assay [15]; 0.0013 in [16]; 0.0515 in the assay with Torsin-1A (Homo sapiens) [17]. Besides, the composite z-score is -0.409 with Torsin-1A (Homo sapiens) [18] and 1.08 in assay [19]. Besides, the z-score in [7] was 3.47; in assay [9], 0.778 (inactive); in [11] it was -2.91 (inactive); in assay [12] it was -0.669 (inactive); in [13], 3.21 (inactive); in assay [14], -0.765 (inactive).
Take `CC(C)=CCN(C(=O)C#Cc1ccccc1)[C@H](CO)c1ccccc1`: the composite z-score is 0.326 in assay [1]; 0.419 in assay [2]; -0.0317 in [3]; 0.237 in assay [4]; 0.653 in [5]; 0.766 in assay [6]. Besides, the composite z-score with Lefty1 is 0.743; in assay [8], 0.146; in assay [10], -0.0314; in assay [15], -0.131; in [16], -0.15; with Torsin-1A (Homo sapiens) [17], 0.423. Also, the composite z-score with Torsin-1A (Homo sapiens) [18] was -0.0045; in [19], 0.708. Also, the z-score is -0.842 in assay [7]; 0.265 (inactive) in assay [9]; -8.76 (active) in assay [11]; 1.15 (inactive) in [12]; 14.3 (active) in [13]; -4.52 (inactive) in assay [14].
